# High-throughput results from PubChem BioAssay.
# NPC1 prom act: activators of NPC1 promoter | Huh7 NPC1 promoter luciferase reporter, 24 h | actives 2.4% (n = 320,000) | AID 485313 | Potency, µM (top dose mostly 9.22 µM), without a hit: at the top dose activation, actives largely listed as activators; further: % of control where 0% means no effect; nearly all actives have a fitted effect of over 60% in size
#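 Huh7 cells stably carrying NPC1 promoter–luciferase, plated in Opti-MEM with 10% FBS for 2 h, were exposed to compound in DMSO for 24 h at 37 °C; luciferase reagent was added for 10 min and luminescence read.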
# SMN2 splice up: increases expression of the SMN2 splice variant; actives 2.8% (n = 210,000); HEK293 SMN2-luciferase splicing reporter, luminescence, 30-36 h; Potency, µM (titrated, usually from 46.1 µM), for the others: at the highest dose activity change, positive = activation, usual class: activators; AID 1458; further: % of control where 0% means no effect; nearly all actives have a fitted effect of over 55% in size
#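 HEK293 cells carry an SMN2 […]–luciferase reporter in which exon 7 inclusion puts luciferase in frame. Cells were plated 10-12 h before compound addition, then incubated 30-36 h at 37C. ONE-Glo luminescence was read; sodium butyrate at 4.5 mM final served as control.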
# FLuc modulator: inhibits or activates purified firefly luciferase, miR-21 counter-screen; purified FLuc, Km substrates, luminescence inhibition; Potency, µM (top dose mostly 57.5 µM), for the others: at the top dose activity change, negative = inhibition, usual class: inhibitors; actives 6.9% (n = 360,000); P08659;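 further: plate controls were vehicle for no effect and reference inhibitor for full effect; nearly all actives have a fitted effect of over 55% in size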
# Target sequence (P08659 whole entry, looked up): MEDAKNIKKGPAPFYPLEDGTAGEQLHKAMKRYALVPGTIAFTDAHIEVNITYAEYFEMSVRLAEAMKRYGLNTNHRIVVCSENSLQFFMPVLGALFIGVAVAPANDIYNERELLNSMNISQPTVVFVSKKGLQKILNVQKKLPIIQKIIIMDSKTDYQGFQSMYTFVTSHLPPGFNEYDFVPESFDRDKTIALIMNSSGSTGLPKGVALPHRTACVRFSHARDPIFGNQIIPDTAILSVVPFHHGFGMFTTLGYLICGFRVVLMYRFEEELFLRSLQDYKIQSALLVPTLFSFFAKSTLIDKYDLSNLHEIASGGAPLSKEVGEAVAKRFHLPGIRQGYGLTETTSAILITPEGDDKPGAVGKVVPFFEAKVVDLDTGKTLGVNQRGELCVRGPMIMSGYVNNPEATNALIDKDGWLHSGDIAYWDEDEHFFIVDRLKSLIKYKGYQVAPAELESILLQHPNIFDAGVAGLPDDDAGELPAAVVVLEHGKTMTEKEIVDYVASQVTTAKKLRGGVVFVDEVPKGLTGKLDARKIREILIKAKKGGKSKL
#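 Purified P. pyralis luciferase, 10 nM final, with Km-level 10 uM D-luciferin and 10 uM ATP in 50 mM Tris acetate pH 7.5, 10 mM Mg acetate, 0.01% Tween-20, 0.05% BSA; 6-point qHTS titration about 60 µM downward; luminescence read.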
# Rab9 prom act: Rab9 promoter activation. Potency, µM (doses to about 9.22 µM), inactives show top-dose activation, negative = inhibition, most hits filed as activators. actives 2.8% (n = 320,000). AID 485297. Huh7 Rab9 promoter-luciferase reporter, luminescence, 24 h; further: % of control where 0% means no effect; nearly all actives have a fitted effect of over 60% in size
#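 Quantitative HTS format; Huh7 Rab9-luciferase reporter cells (1500/well) receive compound 2 h post-plating, incubate 24 h at 37 °C, then get luciferase reagent for 10 min before luminescence reading.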
# ELG1 genotoxic: genotoxicity induction in ELG1-luciferase HEK293T cells; HEK293T ELG1-luciferase reporter, luminescence, 16 h; Potency, µM (highest dose often 46 µM), without a hit: top-dose activity change, positive = activation, usual class: activators; actives 1.3% (n = 330,000); AID 504466; further: % of control where 0% means no effect; nearly all actives have a fitted effect of over 60% in size
#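 HEK293T cells expressing luciferase-tagged ELG1 were exposed to compound or DMSO vehicle for 16 hr at 37 °C and 5% CO2. Luciferase activity was then measured with ONE-Glo after 30 min at room temperature.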
# * hit, by the source's call; ? = inconclusive; nt = not tested or not shown; [ ] = remark or other dose. In the library only some 7.5% were active in any assay of this set; here they are far more common. The call rests on the fitted dose curve; in most records, active means well fitted curve in the direction sought with a large enough effect; inconclusive means small, poorly fitted or top-dose-only effect, or another doubt; inactive means no such curve, though single readings can be large; an effect the other way counts as inactive or inconclusive. Potency means the concentration at half of the fitted maximal effect.
SMILES,NPC1 prom act,SMN2 splice up,FLuc modulator,Rab9 prom act,ELG1 genotoxic
COc1cccc(/C=N/N2C(=O)CSC2=S)c1O,8%,11%,27µM*,-1%,2%
Oc1ccc(Br)cc1/C=N/N1CCCCC1,?,17%[1.84 µM],9.5µM*,4.5µM*,?
COc1cccc(/C=N/NC(=O)CNC(=O)CCc2ccccc2)c1O,-8%,nt,9.5µM*,-13%,?
Cc1ccc(-n2ncc3c(Nc4ccc5c(c4)OCCO5)ncnc32)cc1Cl,nt,nt,-18%,nt,nt
COc1ccc(CC(=O)N(Cc2ccccc2)c2ccc(C)cc2)cc1OC,13%,nt,1%,2%,2%
O=C1OC(=O)c2c(Cl)c(Cl)c(Cl)c(Cl)c21,nt,1%,nt,nt,nt
O=C(Nc1ccc(N2CCN(C(=O)c3ccco3)CC2)c(Cl)c1)c1cccs1,14%,-28%,-17%,-1%,-59%
COc1cccc(CNS(=O)(=O)c2ccc3c(c2)N(C)CCO3)c1,0%,nt,0%,0%,-5%
Cc1ccn2c(=O)nc(SCC(=O)c3ccccc3)nc2c1,?,nt,15µM*,?,?
COc1cc(CN(CC2CCCO2)C(=O)c2ccc(F)cc2)cc(OC)c1OC (centres undefined),nt,3%,-3%,nt,nt
O=C(CCS(=O)(=O)c1ccccc1)N1CCN(c2ccccc2)CC1,2.8µM*,nt,12µM*,1.6µM*,?
CCOC(=O)CSc1nc2cccnc2n1C,1%,8%,-2%,-13%,0%
Cn1c2ccccc2c2cc(/C=N/NC(=O)c3cc(O)ccc3O)ccc21,-13%,nt,?,10%,-5%
COc1ccc(C(=O)C[n+]2cccc3cc(OC)ccc32)cc1,-3%,nt,3%,-6%,-7%
COc1ccc(CCNC(=O)c2ccc(Cn3c(=O)c4ccccc4n(Cc4cccc(F)c4)c3=O)cc2)cc1OC,nt,-22%,4%,nt,nt
COc1ccc(-c2nn(-c3ccccc3)cc2C(=O)NCCCn2ccnc2)cc1,-3%,-6%,-14%,2%,-3%
CCC1(C)Nc2ccccc2C(=O)N1O (centres undefined),-8%,16%,-2%,-2%,-2%
C=CCc1ccc(OCCCCOc2ccc(C(=O)O)cc2)c(OC)c1,-4%,18%,13µM*,2%,0%
O=C(Nc1nc2ccc(S(=O)(=O)N3CCOCC3)cc2s1)c1cccs1,27%,nt,19µM*,28%,3%
COc1ccccc1NC(=O)Nc1ccc(C)cn1,21%,nt,?,7%,6%
Cc1nc(CNC(=O)c2cc(COc3ccc(F)cc3Cl)on2)cs1,-1%,nt,27µM*,0%,1%
O=C(Nc1ccccc1C(=O)O)c1ccccc1,2%,12%,?,-3%,17%
CC(/C=N/NC(=O)c1cccs1)=C\c1ccccc1,1µM*,4µM*,2.1µM*,0.79µM*,8%
COc1ccc(-c2ccc(-c3noc(-c4cccc(OC)c4)n3)c(OC)n2)cc1,-2%,-46%,7.6µM*,10%,2%
COc1ccc(N/C(C)=C/C(=O)c2ccccc2)cc1,?,13µM*,3µM*,2.8µM*,?
SMILES,NPC1 prom act,SMN2 splice up,FLuc modulator,Rab9 prom act,ELG1 genotoxic
Clc1ccc(/C=N/Nc2nnc(Cl)c3ccccc23)cc1,?,11µM*,?,?,?
Cc1cc(C)n(C(=O)/C=C/c2cccs2)n1,-10%,nt,17µM*,-4%,4%
COc1ccc(NC(=O)CSCc2cc(=O)c3cc(C)ccc3[nH]2)cc1,nt,nt,1%,nt,nt
Cc1cccc(C2C=C(c3ccc(F)cc3)Nc3nc4ccccc4n32)c1 (centres undefined),nt,nt,5.4µM*,nt,nt
CCCc1ccc(OC(C)C(=O)Nc2sc3c(c2C(=O)OC)CCCCC3)cc1 (centres undefined),nt,-7%,-14%,nt,nt
O=C(NCC(c1ccco1)N1CCN(c2ccccc2F)CC1)c1ccc2c(c1)OCO2 (centres undefined),1%,nt,3%,1%,-6%
COc1ccc(C(=O)c2oc3ccccc3c2NC(=O)c2cccc(OC)c2)cc1,nt,-18%,-3%,nt,nt
